Compound activity (PubChem)
Sampled rows, rich in hits. Any-hit rate of the full collection: about 2.4%.
M1 ag: activates human CHRM1 receptor; AID 588814; 360,000 tested, 0.33% active; P11229; activation, % at 3 µM; CHO-K1 hM1, Fluo-8 calcium fluorescence, agonist mode; 0% DMSO, 100% acetylcholine EC100;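 active = activation above the run's mean compound activation plus 3 SD, cut at about 16% in these data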;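 note: peak over basal fluorescence ratio within a 140 s kinetic read after compound addition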
Target sequence (P11229 whole entry, looked up): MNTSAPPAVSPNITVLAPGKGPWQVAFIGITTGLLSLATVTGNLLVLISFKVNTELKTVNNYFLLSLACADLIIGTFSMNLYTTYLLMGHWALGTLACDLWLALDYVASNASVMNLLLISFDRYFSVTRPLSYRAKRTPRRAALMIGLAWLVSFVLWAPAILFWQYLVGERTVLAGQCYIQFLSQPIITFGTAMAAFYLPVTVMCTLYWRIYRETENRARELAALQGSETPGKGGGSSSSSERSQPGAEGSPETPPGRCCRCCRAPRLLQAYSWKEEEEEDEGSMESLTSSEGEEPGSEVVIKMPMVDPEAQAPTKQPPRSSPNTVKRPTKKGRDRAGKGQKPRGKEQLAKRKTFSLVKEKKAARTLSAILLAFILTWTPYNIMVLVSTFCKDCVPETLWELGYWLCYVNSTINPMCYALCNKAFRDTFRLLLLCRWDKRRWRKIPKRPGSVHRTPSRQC
CHO-K1 Ca ag: M1 agonist counterscreen hit in parental CHO-K1 cells. 360,000 tested, 0.48% active. Fluo-8 calcium fluorescence; scaled to maximal ATP response, vehicle zero. AID 602248. activation, % at 3 µM; in the data active = activation above about 15%;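 note: untransfected CHO-K1 host cells lacking M1 receptor as counterscreen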
CHO-K1 Ca antag: nonselective inhibitor or artifact in parental CHO-K1 cells; ATP-induced calcium, Fluo-8 fluorescence; inhibition, % at 3 µM; 360,000 tested, 0.6% active; AID 602250;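 active = inhibition above a per-plate cutoff, the plate's mean sample inhibition plus 3 SD, cut at about 24% in these data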;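 note: 0% = DMSO plus EC80 ATP and 100% = DMSO alone without ATP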
M1 antag: antagonists of human M1 muscarinic receptor; P11229; 360,000 tested, 1.3% active; inhibition, % at 3 µM; CHO-K1 hM1, Fluo-8 calcium fluorescence, ACh EC80 antagonist; AID 588852;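 active = percent inhibition above its own plate's cutoff, namely the mean of that plate's compound wells plus 3 SD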;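 note: peak over basal fluorescence ratio during 140 s after agonist addition; 0% = ACh EC80 plus DMSO and 100% = DMSO alone without agonist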
CHRM1 PAM: potentiates human M1 receptor response to acetylcholine; P11229; CHO-K1 hM1, Fluo-8 calcium fluorescence, ACh EC20; 0% = ACh EC20, 100% = maximal ACh; activation, % at 3 µM; 360,000 tested, 0.088% active; AID 588819; in the data active = activation above about 19%, passing the limit was not always enough
M1 PAM parental: M1 PAM counterscreen hit in parental CHO-K1 cells; ATP EC20, Fluo-8 calcium fluorescence; 0% at ATP EC20, 100% at ATP max; activation, % at 3 µM; 360,000 tested, 0.02% active; AID 602247;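 active = activation above the run cutoff, the mean activation of all test compounds plus 3 SD, cut at about 40% in these data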;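 note: peak over basal fluorescence ratio in a 140 s read after ATP addition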
Starred values were filed as active, the others as inactive.

Results for O=C(Oc1coc(CSc2nnc(NC(=O)C3CC3)s2)cc1=O)c1c(F)cccc1F ?
M1 ag: -2; CHO-K1 Ca ag: 2; CHO-K1 Ca antag: -13; M1 antag: -17; CHRM1 PAM: 3; M1 PAM parental: 17

Results for Cc1ccc(N(C(=O)c2csnn2)C(C(=O)NC2CCCCC2)c2cccnc2)c(C)c1 (stereo not drawn) ?
M1 ag: -4; CHO-K1 Ca ag: 0; CHO-K1 Ca antag: -4; M1 antag: 10; CHRM1 PAM: 1; M1 PAM parental: -9

Results for O=C(c1ccccc1)c1ccc2nc(-c3ccc(NC(=O)c4ccccc4Br)cc3)[nH]c2c1 ?
M1 ag: -4; CHO-K1 Ca ag: 5; CHO-K1 Ca antag: 9; M1 antag: 11; CHRM1 PAM: -3; M1 PAM parental: 19

What do the screens show for `O=[N+]([O-])c1ccc(N/N=C/c2c[nH]c3ccccc23)cc1`?
M1 ag: 14; CHO-K1 Ca ag: 15*; CHO-K1 Ca antag: 26*; M1 antag: 34*; CHRM1 PAM: -7; M1 PAM parental: -8

Results for Cc1c(OCC(=O)N(C)c2ccccc2)ccc2c3c(c(=O)oc12)CCC3 ?
M1 ag: -7; CHO-K1 Ca ag: 4; CHO-K1 Ca antag: -9; M1 antag: -3; CHRM1 PAM: 2; M1 PAM parental: 10

What do the screens show for `Cc1ccnc2nc(C(=O)OCC(=O)N(C)C3CCCCC3)nn12`?
M1 ag: -1; CHO-K1 Ca ag: 0; CHO-K1 Ca antag: 22; M1 antag: -8; CHRM1 PAM: 7; M1 PAM parental: -21

What do the screens show for `CCN(CC)S(=O)(=O)c1ccc(C(=O)Nc2ccc(Cc3ccncc3)cc2)cc1`?
M1 ag: 0; CHO-K1 Ca ag: 15*; CHO-K1 Ca antag: 16; M1 antag: 26; CHRM1 PAM: -14; M1 PAM parental: -21

Results for Cc1cc(CSc2ccccc2)ccc1NC(=O)c1ccc(C)c([N+](=O)[O-])c1 ?
M1 ag: -7; CHO-K1 Ca ag: 0; CHO-K1 Ca antag: -7; M1 antag: -12; CHRM1 PAM: 12; M1 PAM parental: 12

Results for COc1ccc([C@H]2N[C@]3(CCCN(Cc4cccn4C)C3=O)[C@H]3C(=O)N(Cc4ccccc4)C(=O)[C@@H]23)cc1 ?
M1 ag: -3; CHO-K1 Ca ag: 0; CHO-K1 Ca antag: -14; M1 antag: -8; CHRM1 PAM: 8; M1 PAM parental: 23

Results for O=c1c2ccccc2nc(COc2ccccc2)n1/N=C/c1cn[nH]c1-c1ccccc1 ?
M1 ag: -4; CHO-K1 Ca ag: 5; CHO-K1 Ca antag: 4; M1 antag: 28*; CHRM1 PAM: -10; M1 PAM parental: 14

How did CSc1ccc(CN(C)C(=O)C(c2ccccc2)c2ccccc2)cc1 do in these assays?
M1 ag: -7; CHO-K1 Ca ag: 1; CHO-K1 Ca antag: -1; M1 antag: 20; CHRM1 PAM: -6; M1 PAM parental: 19

How did O=C(COC(=O)/C=C/c1ccc(Cl)c(Cl)c1)NC1CCCC1 do in these assays?
M1 ag: 0; CHO-K1 Ca ag: 1; CHO-K1 Ca antag: -2; M1 antag: -19; CHRM1 PAM: 15; M1 PAM parental: 14

How did c1ccc(COc2ccc(CNCc3cccnc3)cc2)cc1 do in these assays?
M1 ag: -12; CHO-K1 Ca ag: 3; CHO-K1 Ca antag: -8; M1 antag: 31*; CHRM1 PAM: -32; M1 PAM parental: 24

Results for Fc1cc(F)cc(Nc2nc(Cl)nc(NC3CCCC3)n2)c1 ?
M1 ag: -9; CHO-K1 Ca ag: -1; CHO-K1 Ca antag: -7; M1 antag: 5; CHRM1 PAM: -9; M1 PAM parental: 6

How did O=C(NCC(c1ccco1)N1CCc2ccccc21)C(=O)Nc1ccccc1 (stereo not drawn) do in these assays?
M1 ag: -3; CHO-K1 Ca ag: 0; CHO-K1 Ca antag: 25*; M1 antag: -6; CHRM1 PAM: 2; M1 PAM parental: -19

How did Clc1cccc(CN2CCC(Cc3ccccc3)CC2)c1 do in these assays?
M1 ag: -10; CHO-K1 Ca ag: 2; CHO-K1 Ca antag: -32; M1 antag: 11; CHRM1 PAM: -16; M1 PAM parental: 17

How did Cc1ccccc1-c1nnc(SCC(=O)NC2CCS(=O)(=O)C2)n1C (stereo not drawn) do in these assays?
M1 ag: -2; CHO-K1 Ca ag: 0; CHO-K1 Ca antag: -5; M1 antag: -7; CHRM1 PAM: 15; M1 PAM parental: 1

How did COc1ccc(NC(=O)c2cccc(N3C(=O)C4C5C=CC(C5)C4C3=O)c2)c(OC)c1 (stereo not drawn) do in these assays?
M1 ag: -2; CHO-K1 Ca ag: 2; CHO-K1 Ca antag: -12; M1 antag: -6; CHRM1 PAM: 1; M1 PAM parental: 4

How did CCCCCCn1cc(C(=O)O)c(=O)c2ccccc21 do in these assays?
M1 ag: 32*; CHO-K1 Ca ag: 0; CHO-K1 Ca antag: -3; M1 antag: -4; CHRM1 PAM: -2; M1 PAM parental: 0

How did Cc1ccc(-n2c(C)cc(/C=C3\NC(=O)NC3=O)c2C)c(C)c1 do in these assays?
M1 ag: -8; CHO-K1 Ca ag: 1; CHO-K1 Ca antag: -19; M1 antag: 32*; CHRM1 PAM: -19; M1 PAM parental: 25

How did COc1ccc(CN(C)c2ccc(S(=O)(=O)N3CCN(C)CC3)cc2[N+](=O)[O-])cc1OC do in these assays?
M1 ag: 3; CHO-K1 Ca ag: 16*; CHO-K1 Ca antag: 31*; M1 antag: 43*; CHRM1 PAM: -15; M1 PAM parental: -11

What do the screens show for `O=C(CCc1c[nH]c2ccccc12)NC(Cc1c[nH]c2ccccc12)C(=O)O` (stereo not drawn)?
M1 ag: -2; CHO-K1 Ca ag: 0; CHO-K1 Ca antag: -8; M1 antag: -12; CHRM1 PAM: 17; M1 PAM parental: 20

What do the screens show for `O=C1NC(=S)NC1=Cc1ccc(Cl)cc1Cl`?
M1 ag: -2; CHO-K1 Ca ag: 0; CHO-K1 Ca antag: 26*; M1 antag: -3; CHRM1 PAM: 1; M1 PAM parental: -14

Results for Cn1c(-c2ccccc2)cnc1NCc1cc2c(cc1[N+](=O)[O-])OCO2 ?
M1 ag: -7; CHO-K1 Ca ag: 4; CHO-K1 Ca antag: -15; M1 antag: -1; CHRM1 PAM: -3; M1 PAM parental: 20

Results for COc1ccc(NC(=O)CN2CCN(c3ccc(Cl)cc3)CC2)c(OC)c1 ?
M1 ag: -3; CHO-K1 Ca ag: 0; CHO-K1 Ca antag: -21; M1 antag: -4; CHRM1 PAM: -1; M1 PAM parental: 42*

What do the screens show for `COCCNc1nc(NCc2ccccc2OC)c2sccc2n1`?
M1 ag: -3; CHO-K1 Ca ag: 7; CHO-K1 Ca antag: -14; M1 antag: -5; CHRM1 PAM: -1; M1 PAM parental: 12
